Several values for one entry are separate records, joined by “and”; a condition that tells them apart may be missing. Equal values may be shown once. Records with an inconclusive call do not appear. Some compounds were tested as several samples or in several runs, with calls that do not always agree. Activity calls are given as the source filed them. Unless noted, the call rests on the fitted dose curve; in most records, active means well fitted curve in the direction sought with a large enough effect; inconclusive means small, poorly fitted or top-dose-only effect, or another doubt; inactive means no such curve, though single readings can be large; an effect the other way counts as inactive or inconclusive.
Legend:
[1] = AP1 Signaling Pathway (AID 357; active means well fitted curve in either direction with a large enough effect, not every such curve was filed as active; further: on the % scale 0 is the no-effect control and ±100 the full control effect); settings: ME-180 AP-1-bla reporter, EGF-induced, beta-lactamase ratio, 5 h; at 17.2 µM (top of the series)
How it was run: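 ME-180 cells with beta-lactamase reporter under AP-1 response element, stimulated with EC50 EGF; compounds tested in titration series, 5 h at 37 °C. CCF4 substrate added 2.5 h at room temperature; 460/530 nm emission ratio gave %activity and AC50.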

[2] = biological target: Cytochrome P450 1A2 (Homo sapiens) (UniProt P05177); assay: p450-cyp1a2 (AID 410; calls by dose curve; further: potency means the concentration at half of the fitted maximal effect;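 on activity change, negative = inhibition: -100% = full effect of reference inhibitor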)
Sequence of Cytochrome P450 1A2 (Homo sapiens) (P05177 whole entry, looked up): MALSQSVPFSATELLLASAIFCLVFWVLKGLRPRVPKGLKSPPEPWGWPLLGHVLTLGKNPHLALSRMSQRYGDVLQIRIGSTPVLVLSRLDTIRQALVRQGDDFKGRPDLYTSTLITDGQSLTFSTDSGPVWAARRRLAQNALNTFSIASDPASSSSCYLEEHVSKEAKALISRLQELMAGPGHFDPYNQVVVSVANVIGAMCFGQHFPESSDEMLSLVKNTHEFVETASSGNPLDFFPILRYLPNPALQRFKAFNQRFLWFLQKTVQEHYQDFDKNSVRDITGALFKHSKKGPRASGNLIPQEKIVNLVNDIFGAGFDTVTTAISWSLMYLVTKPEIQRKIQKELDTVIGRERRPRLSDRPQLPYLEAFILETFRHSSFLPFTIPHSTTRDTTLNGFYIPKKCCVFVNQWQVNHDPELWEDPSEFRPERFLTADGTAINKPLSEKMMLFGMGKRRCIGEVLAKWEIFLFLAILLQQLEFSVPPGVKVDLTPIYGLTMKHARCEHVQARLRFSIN
How it was run: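 Human CYP1A2 (20nM) demethylated Luciferin-ME at its Km (100uM) in 100mM KPO4. After 10 min compound preincubation, NADPH regeneration ran the reaction 60 min at room temperature. Luciferin was read by luminescence, normalized to 57 uM furafylline.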

[3] = NFAT Signaling Pathway (AID 444; active means well fitted curve in either direction with a large enough effect, not every such curve was filed as active;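 further: carbachol stimulus at about its EC50 of 1 µM final; on the % scale 0 is the no-effect control and ±100 the full control effect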); settings: Jurkat NFAT-bla M1, carbachol, beta-lactamase ratio, 5 h; at 17.2 µM (top of the series)
How it was run: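 Jurkat cells carrying an NFAT-driven β-lactamase reporter and co-transfected muscarinic M1 receptor were treated with compound plus carbachol (1 uM final, an EC50 level) for 5 h at 37 °C. CCF4 loading followed for 1 h at RT; 460/530 nm ratio gave %activity.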

[4] = Stat Signaling Pathway (AID 446; active means well fitted curve in either direction with a large enough effect, not every such curve was filed as active;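 further: ME-180 cervical cancer cells given 40 pM IL-6 alongside compound; SIE-controlled beta-lactamase reporter measured as 460/530 nm FRET emission ratio; on the % scale 0 is the no-effect control and ±100 the full control effect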); settings: ME-180 SIE beta-lactamase reporter, IL-6 stimulated, 5 h; at 17.2 µM (top of the series)
How it was run: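 ME-180 SIE-bla cells; overnight plating; cpd + IL-6 40 pM, 5 h, 37 C; LiveBLAzer 2.5 h RT; 460/530 nm emission ratio. Normalized to 300 pM IL-6 and 125 nM JAK inhibitor controls.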

[5] = biological target: Glucocorticoid receptor (Homo sapiens) (UniProt P04150); assay: GR-GFP Redistribution (AID 450;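 active means compounds whose dose series gives a full or clear partial fitted curve of increased nuclear translocation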; further: potency means the concentration at half of the fitted maximal effect); settings: U2OS GR-GFP nuclear translocation, laser cytometry, 2 h
Sequence of Glucocorticoid receptor (Homo sapiens) (P04150 whole entry, looked up, the tested form may be a part): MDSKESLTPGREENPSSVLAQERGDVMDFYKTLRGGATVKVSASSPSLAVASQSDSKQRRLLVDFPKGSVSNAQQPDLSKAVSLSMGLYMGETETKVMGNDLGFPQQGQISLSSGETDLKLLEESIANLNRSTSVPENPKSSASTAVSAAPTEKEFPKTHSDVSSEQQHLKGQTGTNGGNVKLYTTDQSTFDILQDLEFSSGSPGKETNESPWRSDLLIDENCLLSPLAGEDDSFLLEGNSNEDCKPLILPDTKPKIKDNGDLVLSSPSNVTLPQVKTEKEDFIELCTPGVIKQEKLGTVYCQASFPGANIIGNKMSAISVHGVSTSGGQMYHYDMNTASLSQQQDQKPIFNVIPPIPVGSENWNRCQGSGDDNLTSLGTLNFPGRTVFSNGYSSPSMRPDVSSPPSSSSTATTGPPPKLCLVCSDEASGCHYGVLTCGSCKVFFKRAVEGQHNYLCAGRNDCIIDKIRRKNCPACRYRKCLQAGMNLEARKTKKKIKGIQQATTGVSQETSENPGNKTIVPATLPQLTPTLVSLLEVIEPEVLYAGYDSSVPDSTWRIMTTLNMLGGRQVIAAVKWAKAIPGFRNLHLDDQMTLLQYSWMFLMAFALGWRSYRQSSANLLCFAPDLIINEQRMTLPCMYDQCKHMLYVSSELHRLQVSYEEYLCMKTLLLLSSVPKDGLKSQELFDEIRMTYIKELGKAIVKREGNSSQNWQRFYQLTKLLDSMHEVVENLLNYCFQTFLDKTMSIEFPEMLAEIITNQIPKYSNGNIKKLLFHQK

[6] = biological target: Glucocorticoid receptor (Homo sapiens) (UniProt P04150); assay: GR-EFC Redistribution (AID 451; calls by dose curve; further: potency means the concentration at half of the fitted maximal effect); settings: CHO-K1 GR-EFC translocation, beta-gal luminescence, 2 h
How it was run: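 CHO-K1 cells stably expressing nuclear-localized β-gal enzyme acceptor and GR fused C-terminally to the enzyme donor fragment; ligand-driven nuclear translocation restores β-gal by complementation. Compounds titrated up to 46 uM final, 2 h at 37 °C; luminescence read.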

[7] = biological target: Mitogen-activated protein kinase 10 (Mus musculus) (UniProt Q61831); assay: JNK3 AlphaScreen Assay (AID 530; active means well fitted curve in either direction with a large enough effect, not every such curve was filed as active;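 further: kinase came from lysate of stimulated human HepG2 cells; signal reports phosphorylation of biotinylated GST-cJun 1-79 at Ser73 with 10 µM ATP; on the % scale 0 is the no-effect control and ±100 the full control effect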)
How it was run: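 JNK3 came from HepG2 lysates pre-activated with IL-1beta and TNF-alpha and phosphorylated biotinylated GST-cJun (1-79) at 10 uM ATP, pH 7.6, room temperature. Compounds were titrated. AlphaScreen signal used anti-phospho-cJun (Ser73) antibody.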

[8] = biological target: 3',5'-cyclic-AMP phosphodiesterase 4B (Homo sapiens) (UniProt Q07343); assay: qHTS Assay for Inhibitors of PDE-IV (AID 607; active means well fitted activation curve with a large enough effect in the main read-out, with a control signal flat, not every such curve was filed as active; further: potency means the concentration at half of the fitted maximal effect)
Sequence of 3',5'-cyclic-AMP phosphodiesterase 4B (Homo sapiens) (Q07343 whole entry, looked up): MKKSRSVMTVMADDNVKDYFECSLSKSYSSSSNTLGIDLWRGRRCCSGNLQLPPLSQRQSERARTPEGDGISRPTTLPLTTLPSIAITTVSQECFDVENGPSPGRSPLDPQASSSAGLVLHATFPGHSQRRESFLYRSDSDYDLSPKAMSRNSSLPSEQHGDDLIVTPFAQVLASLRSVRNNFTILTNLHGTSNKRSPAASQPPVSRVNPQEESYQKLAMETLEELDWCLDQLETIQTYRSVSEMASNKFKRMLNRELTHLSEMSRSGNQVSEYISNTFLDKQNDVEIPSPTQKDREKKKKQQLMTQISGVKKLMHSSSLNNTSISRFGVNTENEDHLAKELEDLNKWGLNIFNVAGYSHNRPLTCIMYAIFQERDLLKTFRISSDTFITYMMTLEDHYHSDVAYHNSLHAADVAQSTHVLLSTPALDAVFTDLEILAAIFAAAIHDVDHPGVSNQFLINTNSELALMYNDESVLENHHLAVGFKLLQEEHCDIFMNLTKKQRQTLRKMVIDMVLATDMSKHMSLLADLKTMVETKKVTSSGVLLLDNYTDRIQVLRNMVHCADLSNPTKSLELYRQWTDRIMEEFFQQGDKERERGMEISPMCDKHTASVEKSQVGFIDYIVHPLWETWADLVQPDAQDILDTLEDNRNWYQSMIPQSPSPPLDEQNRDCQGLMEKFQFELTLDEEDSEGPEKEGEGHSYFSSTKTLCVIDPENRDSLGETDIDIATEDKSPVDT
How it was run: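 ACTOne HEK293 cells carry a modified cAMP-gated CNG channel and express endogenous PDE4; plated 1000 cells/well, compounds up to 22.9 uM final. Membrane-potential dye fluorescence (ex 535/em 590) was read; parental cells received 10 uM forskolin + 100 uM RO 20-1724.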

[9] = qHTS Assay for Lipid Storage Modulators (AID 1519; calls by dose curve); settings: Drosophila S3 cells, BODIPY lipid droplet/cell ratio, laser cytometry, cells loaded with oleic acid
How it was run: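 Cells seeded at 5,000 per well were treated with compounds over a concentration series and loaded with oleic acid (400 uM, as added). Lipid droplet fluorescence (488 nm excitation, 500-530 nm channel) was read by laser-scanning cytometry and normalized to 20 uM Triacsin C.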

[10] = biological target: Ubiquitin carboxyl-terminal hydrolase 1 (Homo sapiens) (UniProt O94782); assay: Inhibitors of USP1/UAF1: Pilot qHTS (AID 504865);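 further: rhodamine fluorescence freed from ubiquitin-rhodamine substrate followed over time; top concentration of the series differs between compounds; on the % scale 0 is the no-effect control and ±100 the full control effect; nearly all actives have a fitted effect of over 35% in size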
Sequence of Ubiquitin carboxyl-terminal hydrolase 1 (Homo sapiens) (O94782 whole entry, looked up): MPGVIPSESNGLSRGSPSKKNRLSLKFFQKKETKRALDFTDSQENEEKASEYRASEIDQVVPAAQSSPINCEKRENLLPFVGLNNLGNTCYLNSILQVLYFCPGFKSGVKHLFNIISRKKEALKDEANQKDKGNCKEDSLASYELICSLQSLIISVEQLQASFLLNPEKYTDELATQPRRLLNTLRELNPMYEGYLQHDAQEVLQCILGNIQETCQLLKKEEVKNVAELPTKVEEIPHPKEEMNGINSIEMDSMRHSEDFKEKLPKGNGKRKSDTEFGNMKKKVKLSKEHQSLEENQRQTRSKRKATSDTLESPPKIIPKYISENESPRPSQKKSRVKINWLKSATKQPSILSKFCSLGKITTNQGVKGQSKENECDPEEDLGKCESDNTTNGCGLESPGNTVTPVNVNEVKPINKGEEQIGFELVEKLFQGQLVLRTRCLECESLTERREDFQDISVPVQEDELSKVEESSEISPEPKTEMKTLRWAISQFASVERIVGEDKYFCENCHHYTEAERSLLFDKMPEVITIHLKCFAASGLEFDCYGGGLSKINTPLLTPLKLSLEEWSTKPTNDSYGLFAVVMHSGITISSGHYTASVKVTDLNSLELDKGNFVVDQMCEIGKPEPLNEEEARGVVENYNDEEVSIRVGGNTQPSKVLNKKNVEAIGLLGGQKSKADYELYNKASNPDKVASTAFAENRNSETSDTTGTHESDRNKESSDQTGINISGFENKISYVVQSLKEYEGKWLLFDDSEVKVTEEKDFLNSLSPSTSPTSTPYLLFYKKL
How it was run: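 Enzyme-free wells gave the negative control, while test wells held 1nM USP1/UAF1 preincubated with compound for 15 min at room temperature. Ub-Rho at 150nM final started the reaction, and fluorescence at 480/540 nm was recorded kinetically.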

[11] = biological target: DNA dC->dU-editing enzyme APOBEC-3G (Homo sapiens) (UniProt Q9HC16); assay: qHTS for inhibitors of Vif-A3G interactions: Validation (AID 588379); further: 0% is about no effect
Sequence of DNA dC->dU-editing enzyme APOBEC-3G (Homo sapiens) (Q9HC16 whole entry, looked up): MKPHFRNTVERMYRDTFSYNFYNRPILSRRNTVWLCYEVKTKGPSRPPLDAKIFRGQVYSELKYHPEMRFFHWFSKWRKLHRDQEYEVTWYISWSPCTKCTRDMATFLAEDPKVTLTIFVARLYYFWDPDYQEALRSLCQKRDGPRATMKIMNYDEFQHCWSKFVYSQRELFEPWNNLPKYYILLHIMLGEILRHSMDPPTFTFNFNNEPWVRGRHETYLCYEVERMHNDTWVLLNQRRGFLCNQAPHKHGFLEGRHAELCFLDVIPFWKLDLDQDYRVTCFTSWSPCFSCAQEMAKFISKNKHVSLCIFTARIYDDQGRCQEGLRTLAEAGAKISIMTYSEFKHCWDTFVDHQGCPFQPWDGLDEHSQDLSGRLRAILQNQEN
How it was run: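 HeLa cells stably expressing Vif and A3G-eYFP, 700 cells/well, incubated overnight at 37 deg C, then exposed to compound overnight at 37 deg C. Inhibition of Vif-mediated degradation read as increased yellow fluorescence (Ex 488/Em 500-530) by laser-scanning cytometry.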

[12] = system: Zika virus NS2B-NS3 protease; assay: Primary screen GU AMC qHTS for Zika virus inhibitors (AID 1347154);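 further: 0% = no-inhibitor control and -100% = no-enzyme control; nearly all actives have a fitted effect of over 70% in size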
How it was run: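 Unlinked Zika NS2B hydrophilic domain/NS3 protease domain noncovalent complex (25 nM final) in 10 mM Tris-HCl pH 8.0, 0.01% Tween 20, with AMC peptide substrate. Fluorescence (ex 340, em 450 nm) change over 15 min, room temperature; percent inhibition fitted to 4-parameter Hill equation.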

[13] = Primary qHTS for small molecule stabilizers of the endoplasmic reticulum resident proteome: Secreted ER Calcium Modulated Protein (SERCaMP) assay (AID 1508630); further: on the % scale 0 is the no-effect control and ±100 the full control effect
How it was run: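 GLuc-SERCaMP-expressing SH-SY5Y cells, pretreated 16 h with compound, are challenged with thapsigargin to empty ER calcium stores; after 4 h, coelenterazine is added directly to the medium and luminescence is imaged.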

[14] = biological target: Cytochrome P450 3A4 (Homo sapiens) (UniProt P08684); assay: qHTS Assay for Activators of Cytochrome P450 3A4 (AID 885); further: nearly all actives have a fitted effect of over 65% in size
Sequence of Cytochrome P450 3A4 (Homo sapiens) (P08684 whole entry, looked up): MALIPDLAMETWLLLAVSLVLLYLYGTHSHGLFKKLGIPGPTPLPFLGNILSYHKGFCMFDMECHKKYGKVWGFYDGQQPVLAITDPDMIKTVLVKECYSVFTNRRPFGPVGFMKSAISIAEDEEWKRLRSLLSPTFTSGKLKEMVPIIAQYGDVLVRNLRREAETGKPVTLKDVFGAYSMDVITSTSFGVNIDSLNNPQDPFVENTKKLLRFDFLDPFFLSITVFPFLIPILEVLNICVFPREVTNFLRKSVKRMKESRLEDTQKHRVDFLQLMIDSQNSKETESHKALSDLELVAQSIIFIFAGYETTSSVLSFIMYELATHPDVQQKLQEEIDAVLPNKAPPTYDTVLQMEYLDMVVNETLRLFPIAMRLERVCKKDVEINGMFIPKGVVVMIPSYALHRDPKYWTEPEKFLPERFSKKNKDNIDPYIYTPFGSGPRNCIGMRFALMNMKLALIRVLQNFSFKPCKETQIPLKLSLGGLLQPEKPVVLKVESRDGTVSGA
How it was run: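 20nM CYP3A4 + 25uM Luciferin-PPXE (=KM), 200mM KPO4; cpd 10 min RT; NADPH regen, 60 min RT; stop w/ detection buffer, 20 min; luminescence. Normalized to 57 uM ketoconazole.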

[15] = biological target: Cytochrome P450 2D6 (Homo sapiens) (UniProt P10635); assay: qHTS Assay for Inhibitors and Substrates of Cytochrome P450 2D6 (AID 891); further: potency means the concentration at half of the fitted maximal effect; nearly all actives have a fitted effect of over 60% in size
Sequence of Cytochrome P450 2D6 (Homo sapiens) (P10635 whole entry, looked up): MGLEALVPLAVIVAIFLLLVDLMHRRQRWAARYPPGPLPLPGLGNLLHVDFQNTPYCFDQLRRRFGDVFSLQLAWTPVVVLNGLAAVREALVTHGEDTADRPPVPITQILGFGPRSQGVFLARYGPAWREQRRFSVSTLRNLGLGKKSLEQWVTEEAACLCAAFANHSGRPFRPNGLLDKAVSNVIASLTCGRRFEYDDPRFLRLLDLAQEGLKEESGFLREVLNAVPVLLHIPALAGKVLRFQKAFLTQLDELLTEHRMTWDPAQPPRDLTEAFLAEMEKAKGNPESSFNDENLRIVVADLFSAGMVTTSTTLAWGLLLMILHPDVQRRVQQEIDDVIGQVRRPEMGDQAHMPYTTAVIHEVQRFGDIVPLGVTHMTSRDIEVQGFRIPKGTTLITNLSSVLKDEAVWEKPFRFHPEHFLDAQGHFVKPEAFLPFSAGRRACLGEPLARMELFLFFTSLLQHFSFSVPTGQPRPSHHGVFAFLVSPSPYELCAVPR
How it was run: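 Human CYP2D6 (5 nM) with 30 uM Luciferin-ME EGE (at Km) in 100 mM KPO4, compound preincubated 10 min, then NADPH regeneration system for 60 min at room temperature. Luciferin read by luminescence; normalized to 1.43 uM quinidine.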

[16] = measured here: cell count channel max response
[17] = measured here: lipid channel max response

CC(C)NC[C@@H](O)COc1ccc(COCCOC(C)C)cc1
6.08% and -6.81%: max response [9, 17]
inactive: activity change, negative = inhibition [1] -0.912% | Potency [2] | activity change, negative = inhibition [3] 3.53% | activity, negative = inhibition [4] 15.4% | Potency [5] > 20.6 µM and > 46 µM | Potency [6] > 20.6 µM and > 46 µM | Potency [7] | Potency [8] | activity change, negative = inhibition ([9]; at 25.7 µM (top of the series)) -1.04% | activity change, negative = inhibition ([9]; at 57.5 µM (top of the series)) 0.281% | Potency [10] | Potency [11] | Potency [12] | Potency [13]
2.54% and -5.68%: max response [9, 16]

CCN(CC)CCOC(=O)C1(c2ccc([N+](=O)[O-])cc2)CCCC1
inactive: activity change, negative = inhibition [1] 3.14% | activity, negative = inhibition [4] 6.83% | Potency [5] > 20.6 µM and > 46 µM | Potency [6] > 20.6 µM and > 46 µM | Potency [7] | Potency [14] | activity change, negative = inhibition ([9]; at 25.7 µM (top of the series)) -0.418% | activity change, negative = inhibition ([9]; at 57.5 µM (top of the series)) -3.02% | Potency [10] | Potency [11] | Potency [12] | Potency [13]
-19.2% and -15.6%: max response [9, 17]
active: Potency [2] 3.98 µM and 3.16 µM | Potency [15] 3.98 µM and 5.01 µM
inactive and 4.77 µM (active): Potency [8]
-8.14% and -12.9%: max response [9, 16]

CCCCCCCCCC(=O)OCC(CO)OC(=O)CCCCCCCCC (configuration not stated)
inactive: activity change, negative = inhibition [12] 1.45% [at 6.83 µM] | activity change, negative = inhibition [13] -13.4% [at 3.88 µM]

CC(C)NC[C@H](O)c1ccc2ccccc2c1
inactive: activity change, negative = inhibition [1] 1.15% | activity change, negative = inhibition [3] -18.4% | activity, negative = inhibition [4] -5.4% | Potency [5] > 20.6 µM and > 46 µM | Potency [6] > 20.6 µM and > 46 µM | Potency [7] | Potency [8] | activity change, negative = inhibition ([9]; at 25.7 µM (top of the series)) -2.39% | activity change, negative = inhibition ([9]; at 57.5 µM (top of the series)) -0.481% | Potency [10] | Potency [11] | Potency [12] | Potency [13]
active: Potency [2] 10 µM and 12.6 µM | Potency [15] 3.16 µM
2.13% and 8.48%: max response [9, 16]
-2.74% and 9.7%: max response [9, 17]

— PubChem BioAssay (NCATS)
